# Measured values published in PubChem BioAssay (EPA / NIEHS).
# Results filed as inconclusive are left out. The source made the active and inactive calls. The calls were made as follows: active = hit-call score of the fitted dose curve at least 0.9, where 1 is the maximum; inconclusive = response in the unintended direction; inactive = score below 0.9.
# Read-out: alkyl and aryl transferase (GSTA2), GSTA2 (gene 2939)
# Experiment: CLD_GSTA2_6hr: CellzDirect (CLD) Gene Expression Assay for alkyl and aryl transferase (GSTA2) at 6 hours (AID 2283666)
# Procedure: CLD_6hr is a cell-based, multiplexed-readout assay that uses hepatocyte, a human liver primary cell, with measurements taken at 6 hours after chemical dosing in a 96-well plate.CLD_GSTA2_6hr is one of 16 assay component(s) measured or calculated from the CLD_6hr assay. It is designed to make measurements of mRNA induction, a form of inducible reporter, as detected with chemiluminescence signals by Quantitative Nuclease Protection Assay (qNPA) technology.Data from the assay component CLD_GSTA2_6hr was analyzed at the endpoint, CLD_GSTA2_6hr, in the positive analysis fitting direction relative to DMSO as the negative control and baseline of activity. Using a type of inducible reporter, gain-of-signal activity can be used to understand changes in the reporter gene as they relate to the gene GSTA2. Furthermore, this assay endpoint can be referred to as a primary readout. To generalize the intended target to other relatable targets, this assay endpoint is annotated to the transferase intended target family, where subfamily is alkyl and aryl transferase.
# Human hepatocyte cultures were treated daily for two consecutive days with fresh dosing solutions containing appropriate concentrations of the 320 ToxCast chemicals (chemical identities were blinded to CellzDirect and other ToxCast collaborators), vehicle control (0.2% DMSO), and positive control inducers as summarized in Table 1. Due to the large number of treatment groups and chemicals examined, the ToxCast chemicals were divided into two groups (spanning two independent cultures of hepatocytes from separate donor preparations (Hu778: ToxCast plates 1 and 2; Hu776: ToxCast plates 3 and 4). Each preparation of human hepatocyte cultures was treated with respective vehicle control, medium only control, set of six positive controls/reference chemicals for the five hepatic receptor pathways, and a subset of eight of the ToxCast chemicals (indoxacarb, pyrithiobac-sodium, norflurazon, cyhalofop-butyl, methomyl, thiram, acetochlor, and propiconazole). These replicate data, coupled with internal replicates designed within the blinded ToxCast chemical library, provided additional data to evaluate interindividual differences between hepatocyte preparations and their potential impact on chemical profiles.Cell morphology and integrity were evaluated using phase-contrast microscopy as an indicator of hepatocyte cell health (Tyson & Green, 1987). Cultures for each treatment group (i.e., media, vehicle [0.2% DMSO], positive control inducers [multiple concentrations], and the ToxCast chemicals [multiple concentrations]) were observed and cell morphology was assessed relative to vehicle control cultures at each harvest time point (0, 6, 24, or 48 h). […] Images were evaluated at the conclusion of the study to assess changes in cell integrity and account for the effects of chemical exposure on uncharacteristic changes in concentration-dependent gene expression profiles. The results from these determinations of apparent cytotoxicity were annotated (yes/no) alongside the corresponding qNPA data for reference.At the conclusion of each treatment period, hepatocyte cultures (96-well) were washed with 1 volume of HBSS, lysed by addition of 25 ul ArrayPlate lysis buffer (HTG, Tucson, AZ), and 70 ul/well of Denaturation Oil, denatured by incubation at 95C for 10 min, and frozen at approximately -70C until analysis by nuclease protection assay (qNPA) (Roberts et al., 2007). For qNPA analysis, cell lysates were thawed at 50C for approximately 30 min, qNPA probes were added, and samples were incubated at 95C for 10 min to begin the detection process by denaturing the target RNA, dissociating the duplexes and secondary structure hybridization. At the conclusion of the hybridization period, S1 nuclease reagent was added to each sample to digest all nonprotected nucleotides at 50C for 60-90 min. […]
row,SMILES,outcome
1,CN1COCN(Cc2cnc(Cl)s2)C1=N[N+](=O)[O-],inactive
2,C=C(C)[C@H]1Cc2c(ccc3c2O[C@@H]2COc4cc(OC)c(OC)cc4[C@@H]2C3=O)O1,inactive
3,CCOC(=O)COc1cc(-c2nn(C)c(OC(F)F)c2Cl)c(F)cc1Cl,inactive
4,CNc1cnn(-c2cccc(C(F)(F)F)c2)c(=O)c1Cl,inactive
5,CCCCN(CC)c1c([N+](=O)[O-])cc(C(F)(F)F)cc1[N+](=O)[O-],inactive
6,S=C1NCCN1,inactive
7,COc1cccc(C(=O)NN(C(=O)c2cc(C)cc(C)c2)C(C)(C)C)c1C,inactive
8,CSc1nc(NC(C)C)nc(NC(C)C)n1,inactive
9,CCOP(=O)(NC(C)C)Oc1ccc(SC)c(C)c1 (stereo not given),inactive
10,CCc1cccc(C)c1N(C(=O)CCl)C(C)COC (stereo not given),inactive
11,CCC(=O)Nc1ccc(Cl)c(Cl)c1,inactive
12,CCOP(=S)(OCC)Oc1ccc2c(C)c(Cl)c(=O)oc2c1,inactive
13,CCc1cccc(CC)c1N(COC)C(=O)CCl,inactive
14,CC(C)N(C(=O)SCC(Cl)=C(Cl)Cl)C(C)C,inactive
15,CN(C)[C@@H]1C(=O)C(C(N)=O)=C(O)[C@@]2(O)C(=O)C3=C(O)c4c(O)cccc4[C@@](C)(O)[C@H]3[C@H](O)[C@@H]12,inactive
16,CCCOCC(=Nc1ccc(Cl)cc1C(F)(F)F)n1ccnc1,inactive
17,CCCOc1nn(C(=O)NS(=O)(=O)c2ccccc2C(=O)OC)c(=O)n1C,inactive
18,CCOP(=S)(OCC)Oc1cc(C)nc(C(C)C)n1,inactive
19,CSC1=N[C@@](C)(c2ccccc2)C(=O)N1Nc1ccccc1,inactive
20,COc1ccc(C(=CC(=O)N2CCOCC2)c2ccc(Cl)cc2)cc1OC,inactive

row,SMILES,outcome
1,COc1cc(OC)nc(Sc2cccc(Cl)c2C(=O)O)n1,inactive
2,COP(=O)(OC)C(O)C(Cl)(Cl)Cl (stereo not given),inactive
3,CC1=NNC(=O)N(/N=C/c2cccnc2)C1,inactive
4,CCCCOC(=O)c1ccccc1C(=O)O,inactive
5,C[N+]1(C)CCCCC1,inactive
6,CC(C)=CC1C(C(=O)OCN2C(=O)C3=C(CCCC3)C2=O)C1(C)C (stereo not given),inactive
7,COP(=O)(OC)OC(Br)C(Cl)(Cl)Br (stereo not given),inactive
8,C#CCC1=C(C)C(OC(=O)C2C(C=C(C)C)C2(C)C)CC1=O (stereo not given),inactive
9,CC(Oc1cccc(Cl)c1)C(=O)O (stereo not given),inactive
10,CCOP(=S)(Oc1cnc(C(C)(C)C)nc1)OC(C)C (stereo not given),inactive
11,COP(=O)(OC)SCn1c(=O)oc2cc(Cl)cnc21,inactive
12,CCC(=NOC/C=C/Cl)C1=C(O)CC(C2CCOCC2)CC1=O (stereo not given),inactive
13,CC1(C(=O)Nc2ccc(O)c(Cl)c2Cl)CCCCC1,inactive
14,N#CSCSC#N,inactive
15,CC[C@H](C)[C@H]1O[C@]2(C=C[C@@H]1C)C[C@@H]1C[C@@H](C/C=C(\C)[C@@H](O[C@H]3C[C@H](OC)[C@@H](O[C@H]4C[C@H](OC)[C@@H](NC)[C@H](C)O4)[C@H](C)O3)[C@@H](C)/C=C/C=C3\CO[C@@H]4[C@H](O)C(C)=C[C@@H](C(=O)O1)[C@]34O)O2,inactive
16,CC(COc1ccc(Oc2ccccc2)cc1)Oc1ccccn1 (stereo not given),inactive
17,O=c1ccc(=O)[nH][nH]1,inactive
18,CC(C)[C@H](C(=O)O[C@H](C#N)c1cccc(Oc2ccccc2)c1)c1ccc(Cl)cc1,inactive
19,CNC(=O)Oc1cccc2c1OC(C)(C)O2,inactive
20,CNC(=O)ON=C(C)SC,inactive
